In the library only some 12% were active in any assay of this set; here they are far more common.
MARV entry inh – blocks Marburg virus binding to or entry into cells; Marburg virus pseudotyped entry inhibition, cell reporter; Potency, µM (top dose mostly 37.8 µM), without a hit: at the top dose activity change, negative = inhibition, most hits filed as inhibitors; 1.8% of 300,000 active; calls by dose curve; tested in HEK293 cells; also: potency is read from the fitted curve at half-maximal effect; % is scaled to controls: 0 for no effect and ±100 for the full control effect
LASV entry inh – blocks Lassa virus binding to or entry into cells; Lassa virus pseudotype entry inhibition, cell reporter; Potency, µM (highest dose often 37.9 µM), for the others: top-dose activity change, negative = inhibition, hits mostly inhibitors; 1.2% of 300,000 active; AID 540256; calls by dose curve; tested in HEK293 cells; also: potency is read from the fitted curve at half-maximal effect; % is scaled to controls: 0 for no effect and ±100 for the full control effect; nearly all actives have a fitted effect of over 50% in size
CHX counter – affects cycloheximide protein synthesis inhibition readout, counter-screen | cell reporter, cycloheximide protein synthesis inhibition counterscreen | max response, % | 12% of 300,000 active; in the data active = max response mostly above about 13%, no sharp cut-off; inactive = mostly below about 14%; also: read at 38.3 µM for the half of the compounds with a filed dose; 0% is about no effect
Shiga inhibitor – blocks Shiga toxin action in Vero cells; Vero cells, Shiga toxin protein synthesis inhibition reporter; inhibition, % at 38.7 µM; 9.2% of 290,000 active; in the data active = inhibition mostly above about 28%, no sharp cut-off; inactive = mostly below about 43%; also: 0% is about no effect
Numbers without * were called inactive; ? = inconclusive; nt = not tested or not shown; [ ] = dose if it differs, or a comment.

SMILES	MARV entry inh	LASV entry inh	CHX counter	Shiga inhibitor
COc1ccc(Cl)cc1/C=C/c1ccc2cccc(O)c2n1	nt	nt	46*	73*
COc1cccc(-c2csc(N3CCN(C(=S)Nc4ccc(Cl)cc4)CC3)n2)c1	?	-26%	24*	75*
Cc1cnc(C(=O)Nc2ccc(C(=O)N(C)C3CCCCC3)cc2)cn1	6%	nt	-2	-13
O=C(COC(=O)c1ccco1)NCc1ccccc1Cl	19%[46.1 µM]	14%[46.1 µM]	32*	86*
N/C(=N\OC(=O)C1CCCCC1)c1ccc(Br)cc1	?	?	23*	51*
NNC(=O)C(Cc1c[nH]c2ccccc12)NC(=O)c1ccccc1 (stereo not given)	4%[46.1 µM]	17%	-7	-2
CN1CCN(S(=O)(=O)c2cccc(C(=O)N(C)CC(=O)Nc3ccc(F)c(F)c3F)c2)CC1	3%	2%[46.1 µM]	nt	nt
O=C(Nc1ccc(C(=O)OC[C@@H]2CCCN3CCCC[C@H]23)cc1)c1cccc(Br)c1	9.2µM*	-6%	-3	2
CCC(CC)c1nnc(NC(=O)C2CCCO2)s1 (stereo not given)	24%[46.1 µM]	nt	19*	17
O=C(O)c1c(NC(=O)c2cccc3ccccc23)sc2c1CCC2	-2%	-23%	-2	16
O=C(Nc1ccc2nc(-c3cccs3)[nH]c2c1)c1ccco1	6%	28%	27*	60*
COc1ccccc1C(CNC(=O)C1CC(=O)N(Cc2ccc(C)cc2)C1)N1CCCC1 (stereo not given)	1%	0%	nt	nt
O=C(Nc1nc2c(F)cc(F)cc2s1)C1CC1	nt	nt	44*	85*
Cc1ccc2c(=O)cc(C(=O)Nc3ccc(S(=O)(=O)Nc4onc(C)c4C)cc3)oc2c1C	3%[46.1 µM]	2%[46.1 µM]	nt	nt
CCOC(=O)CCN1C(=O)[C@H]2[C@H]3[C@H](O)[C@H](O)C/C(=N\NC(=O)OCc4ccc(OC)cc4)[C@H]3CC[C@H]2C1=O	22%[14.2 µM]	nt	nt	nt
CC(=O)c1ccc(OCCCC(=O)NCCc2ccccc2)cc1	nt	nt	31*	51
Cc1ccc(-n2nnc(-c3nc(-c4cccs4)no3)c2N)cc1C	nt	19%[46.1 µM]	nt	nt
CN(C)C(=O)Oc1ccc(OC(=O)N(C)C)cc1	10%	?	-1	-14
COc1ccc(CCn2c(=O)[nH]c3cc(C(=O)NCCc4ccccc4)ccc3c2=O)cc1OC	nt	nt	25*	25*
Cc1ccc(Nc2nc3ccccc3c(=O)s2)cc1	nt	nt	-3	26
Cc1ccc(Cn2cc(C=O)c(-c3ccc(F)cc3)n2)cc1	nt	nt	23*	31*
CCOC(=O)c1[nH]cnc1C(=O)Nc1ccc(Cl)cc1	nt	nt	-2	-6
O=C(O)COc1ccc(Br)cc1CP(=O)(c1ccccc1)c1ccccc1	-9%[46.1 µM]	27%	-2	-4
Cc1cccc(CC(=O)NC2CCCCCC2)c1	nt	nt	14*	76
CC(=O)NCC1COc2ccccc2O1 (stereo not given)	nt	nt	0	24
SMILES	MARV entry inh	LASV entry inh	CHX counter	Shiga inhibitor
CCOC(=O)c1c(NC(=O)C(Sc2ccccc2)c2ccccc2)sc(C(=O)N(C)C)c1C (stereo not given)	?	16µM*	1	-7
COc1ccc(NC(=O)c2c(N)cnn2C)cc1	?	29%[46.1 µM]	18*	25
CCOc1nsc(OCC)n1	2%[46.1 µM]	23%[46.1 µM]	-1	-5
O=C(O)c1cc(S(=O)(=O)N2CCN(C(=O)c3ccco3)CC2)c(Cl)cc1Cl	3%[46.1 µM]	nt	-5	-11
COc1ccc(C(=O)Nc2ccccc2C(=O)Nc2cccc(C)n2)cc1	nt	nt	9.8*	28*
O=C(c1ccco1)N1CCN(C(=O)c2ccccc2OCc2ccc(Cl)cc2)CC1	-11%	?	nt	nt
O=C(Cc1c(F)cccc1Cl)NNC(=O)c1ccco1	-4%	9%	nt	nt
O=[N+]([O-])c1ccccc1CSc1nnc2ccccn12	?	13%	40*	53*
CCOc1ccc(NC(=O)CN(C)C(=O)c2cn(-c3ccccc3)nc2-c2cccs2)cc1OCC	-41%	-22%	2	-4
CN(C)c1ccc(NC(=O)c2cccc(N3C(=O)CCC3=O)c2)cc1	27%	-5%	21*	37
O=C(c1cc(-c2ccncc2)nc2ccc(Br)cc12)N1CCN(c2ccccn2)CC1	5.6µM*	?	-4	20
CCn1c(=O)c(CCC(=O)N2CCN(c3ccccn3)CC2)c(C)c2c(C)nn(-c3ccccc3)c21	nt	nt	-1	-12
CC1(C)CCCN(Cc2c(O)ccc3c(=O)c(-c4nc5ccccc5s4)c(N)oc23)C1	23%[46.1 µM]	2%	33*	77*
O=S(=O)(c1ccc(Cl)nc1)N1CCCCC1	1%[46.1 µM]	-1%	-4	-8
C(=C\c1ccncc1)/c1ccccc1	nt	nt	36*	34
COc1ccccc1-c1c(C(F)(F)F)oc2cc(OC(=O)c3ccccc3[N+](=O)[O-])ccc2c1=O	?	-28%	7	24
Cc1nnc(NC(=O)C2=COCCO2)s1	-1%[46.1 µM]	21%	nt	nt
Cc1ccc(C)c(OCC(=O)NNC(=O)C2CC2)c1	?	13%[46.1 µM]	-3	-25
Cc1ccc(C2(CCNS(=O)(=O)c3ccc(C)cc3)CCOC(C(C)C)C2)cc1 (stereo not given)	6.5µM*	?	3	-5
CC(C)(C)NC(=O)CN(CCN1CCOCC1)C(=O)CNS(=O)(=O)c1ccccc1	-15%[46.1 µM]	-1%	-3	1
CCc1ccccc1NC(=O)CSc1nnc(-c2cc(C)[nH]n2)n1N	1%[46.1 µM]	15%[46.1 µM]	2	-4
O=C(Cn1c(-c2ccccc2)c[n+]2ccsc12)c1ccccc1	nt	nt	3	-2
O=C(Nc1cccc(Cl)c1)Nc1ccccc1-n1ccnc1	0%[46.1 µM]	1%	1	-3
COc1cc(C(=S)N2CCCC2)ccc1OCc1ccc(C)cc1	nt	nt	69*	81*
O=[N+]([O-])c1cccc(/C=C/c2ccncc2)c1	?	?	22*	37
SMILES	MARV entry inh	LASV entry inh	CHX counter	Shiga inhibitor
S=C(Nc1ccc(Cl)cc1Cl)N1CCOCC1	10%	-9%	-1	-11
O=C(CCCc1ccccc1)NCCCc1ccccc1	10%	12%	-2	-3
N=C1/C(=C\c2ccc(OC(=O)c3ccccc3Cl)cc2)C(=O)N=C2SC(N3CCOCC3)=NN12	nt	nt	24*	58*
O=C(Nc1ccccc1Cl)NC1CCCCCCC1	17%[46.1 µM]	15%[46.1 µM]	40*	57*
Cc1c(C(=O)Nc2ccc(Br)cc2)cnn1C	8%	?	78*	130*
S=C1NC2(CCS1)Oc1ccccc1C1CC(c3ccccc3)=NN12 (stereo not given)	nt	nt	33*	70*
O=C/C=C/c1c(-c2ccccc2)cc2oc3ccccc3cc1-2	-23%[46.1 µM]	?	27*	77
COc1ccc(-c2cnnc(N/N=C/c3c(C)nn(-c4ccccc4)c3Cl)n2)cc1	?	?	-2	19
Brc1ccc(N=Cc2ccccn2)cc1	?	?	22*	54*
CC[C@H](C)[C@H](NC(N)=O)C(=O)NCCc1ccc(Cl)cc1Cl	-26%[46.1 µM]	19%	1	14
O=C(/C=C/c1ccccc1)NNc1ccc(Cl)cc1	-23%[46.1 µM]	-15%[46.1 µM]	9	31

Bioassay records (PubChem BioAssay)
